# Laboratory results from PubChem BioAssay.
# Where “and” joins values, the source holds several entries; their conditions need not be identical. Equal values may be shown once. Calls of active or inactive are those of the source.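 Rule for the calls, unless noted: active = thallium flux through the channel raised or lowered by more than 3 SD from vehicle-only wells, actives on both sides; inactive = the rest.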
# Tests used:
# [1] = P. berghei load reduction in hepatocytes – cell-based, HepG2, luciferase luminescence, HepG2 viability, primary screen (AID 624349; in the data active = parasite load remaining mostly below about 12%, no sharp cut-off; inactive = mostly above about 10%;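 note: 100% = mean of DMSO negative control wells on the same plate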); conditions: P. berghei liver stage in HepG2, luciferase luminescence, concentration not given here; parasite load remaining: stronger effect = lower value; viability: measured here: HepG2 viability without parasites
# [2] = signal quenchers or enhancers, Cy5 substrate/SSB – biochemical, NIH Clinical Collection, E. coli SSB, artefact control for HCV NS3 helicase inhibitor project (AID 743268; call rule not given here); conditions: Cy5-oligo bound E. coli SSB, fluorescence interference
# [3] = test system: Hepatitis C virus NS3 helicase; test: blockers of NS3h binding to DNA – biochemical, fluorescence polarization, NIH Clinical Collection, primary screen (AID 743270; call rule not given here); conditions: NS3 helicase binding to Cy5-dT15 DNA, stronger effect = higher value, concentration not given here
# [4] = target: Single-stranded DNA-binding protein (Escherichia coli (strain K12)) (UniProt P0AGE0); test: SSB-ssDNA binding inhibitors – biochemical, fluorescence polarization, NIH Clinical Collection, counter-screen for HCV NS3 helicase inhibitor project (AID 743271; in the data active = inhibition above about 28%); conditions: E. coli SSB-DNA binding, stronger effect = higher value, concentration not given here
# [5] = compounds distorting NS3 helicase fluorescence signal – biochemical, NIH Clinical Collection, artefact control for HCV NS3 helicase inhibitor project (AID 743272; call rule not given here;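 note: HCV NS3 helicase with a Cy5 labelled single stranded DNA probe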); conditions: fluorescence interference counterscreen, HCV NS3 helicase assay; stronger effect = lower value
# [6] = viability loss with induced miR-34 in A549 – imaging, A549 dox-inducible miR-34, nuclei and caspase counts, primary screen (AID 1347080;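 active = compounds whose cell count with miR-34 switched on is under 0.7 times the count with it off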); conditions: A549 miR-34 inducible, Hoechst nuclei count, 48 h
# [7] = MELAS cybrid and Rieske KO viability enhancers – cell-based, MELAS cybrids, Rieske KO mouse fibroblasts, CellTiter-Glo, primary screen (AID 1508586;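 active = mean z-score across replicates of 1.96 or higher in either the MELAS or the Rieske mutant cell line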;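 note: z relative to plate mean and SD of compound and empty wells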); conditions: low glucose
# [8] = galactose survival enhancers in mitochondrial complex I cybrids – cell-based, galactose medium, ATP luminescence, primary screen (AID 1645843;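 active = z-score of at least 1.8 in each of two replicates, scored against plate mean and spread of sample wells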;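 note: positive z means more ATP and so rescue of galactose-driven cybrid death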); conditions: complex I mutant cybrid cells, 72 h, stronger effect = higher value
# [9] = test system: F380Y; test: BK channel mutant inhibitors and activators – cell-based, U2OS BacMam, thallium flux, beta subunits, selectivity assay, profiling panel (AID 1259406); conditions: U2OS BacMam BK variants, at 30 µM;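 note: initial slope of Thallos dye fluorescence rise after thallium is added; log ratio against the mean of 0.3% DMSO vehicle wells on the same plate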
# [10] = test system: F380Y/beta1; test: as above; conditions: U2OS BacMam BK variants, at 30 µM
# [11] = test system: F380Y/beta2Delta; test: as above; conditions: U2OS BacMam BK variants, at 30 µM
# [12] = test system: F380Y/beta4; test: as above; conditions: U2OS BacMam BK variants, at 30 µM
# [13] = target: Calcium-activated potassium channel subunit alpha-1 (Homo sapiens) + Leucine-rich repeat-containing protein 26 (Homo sapiens) (UniProt Q12791+Q2I0M4); test: as above; conditions: U2OS BacMam BK variants, F380Y/Slo1WT/gamma1, at 30 µM
# [14] = test system: R275C; test: as above; conditions: U2OS BacMam BK variants, at 30 µM
# [15] = test system: R275C/beta1; test: as above; conditions: U2OS BacMam BK variants, at 30 µM
# [16] = test system: R275C/beta2Delta; test: as above; conditions: U2OS BacMam BK variants, at 30 µM
# [17] = test system: R275C/beta4; test: as above; conditions: U2OS BacMam BK variants, at 30 µM
# [18] = test system: R275C/Slo1WT/beta2; test: as above; conditions: U2OS BacMam BK variants, at 30 µM
# [19] = test system: Neuropilin-2 / VEGF-C interaction (human); test: small molecules blocking Neuropilin-2/VEGF-C interaction – biochemical, microplate binding format, z-score (AID 743281; call rule not given here); conditions: microplate NRP2/VEGF-C binding assay; stronger effect = lower value
# [20] = modulation of C. elegans fzo-1 (AID 1259413; call rule not given here;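 note: fzo-1 mutant C. elegans worms in liquid wells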); conditions: C. elegans fzo-1 modulator screen, mean read-out; stronger effect = higher value
# [21] = stronger effect = lower value, cell number ratio, induced over uninduced
# [22] = measured here: relative caspase fold change +Dox/-Dox
# [23] = measured here: total cells with miR-34 induction, stronger effect = lower value
# [24] = measured here: total cells without miR-34 induction
# [25] = MELAS cybrid survival, CellTiter-Glo 48 h, stronger effect = higher value
# [26] = Rieske KO mouse fibroblast survival, CellTiter-Glo 72 h
# Sequence of Calcium-activated potassium channel subunit alpha-1 (Homo sapiens) + Leucine-rich repeat-containing protein 26 (Homo sapiens) (Q2I0M4 whole entry, looked up, one chain of several): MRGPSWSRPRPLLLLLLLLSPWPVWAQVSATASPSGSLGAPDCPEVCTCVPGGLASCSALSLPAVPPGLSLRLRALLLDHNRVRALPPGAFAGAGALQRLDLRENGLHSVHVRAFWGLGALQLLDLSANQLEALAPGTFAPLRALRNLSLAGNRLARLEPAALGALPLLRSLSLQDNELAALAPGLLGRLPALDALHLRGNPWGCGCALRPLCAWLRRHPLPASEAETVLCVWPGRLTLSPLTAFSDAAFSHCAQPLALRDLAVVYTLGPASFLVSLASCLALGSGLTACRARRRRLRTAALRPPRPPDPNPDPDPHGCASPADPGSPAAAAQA
structure (smiles),measurement,setting,value
Fc1ccc(C2CCNCC2COc2ccc3c(c2)OCO3)cc1 (stereo not drawn),parasite load remaining,[1],-4.52% (inactive)
same,viability,[1],0.26%
same,fluorescence ratio,[2],1 (inactive)
same,inhibition,[3],-15% (inactive)
same,inhibition,[4],3.34% (inactive)
same,fluorescence ratio,[5],0.83 (inactive)
same,fold change,[6]; [21],0.992 (inactive) and 1.04 (inactive) and 0.943 (inactive)
same,fold change,[6]; [22],1.42 and 1.09 and 2.45
same,cell count,[6]; [23],5960 and 7070 and 8540
same,cell count,[6]; [24],6000 and 6830 and 9050
same,z-score,[7]; [25],-1.22 (inactive)
same,z-score,[7]; [26],0.964
same,z-score,[8],-0.98 (inactive) and -1.43 (inactive)
same,log fold change Tl+ flux,[9],0.146 (active)
same,log fold change Tl+ flux,[10],0.116 (inactive)
same,log fold change Tl+ flux,[11],0.246 (active)
same,log fold change Tl+ flux,[12],0.274 (active)
same,log fold change Tl+ flux,[13],0.0579 (inactive)
same,log fold change Tl+ flux,[14],0.0588 (inactive)
same,log fold change Tl+ flux,[15],0.254 (active)
same,log fold change Tl+ flux,[16],0.126 (active)
same,log fold change Tl+ flux,[17],0.218 (active)
same,log fold change Tl+ flux,[18],-0.0537 (inactive)
O=c1cnn([C@@H]2O[C@H](CO)[C@@H](O)[C@H]2O)c(=O)[nH]1,parasite load remaining,[1],51.8% (inactive)
same,viability,[1],79.3%
same,fluorescence ratio,[2],0.94 (inactive)
same,inhibition,[3],-2.84% (inactive)
same,inhibition,[4],-1.97% (inactive)
same,fluorescence ratio,[5],0.89 (inactive)
same,z-score,[19],-0.659 (inactive)
same,mean signal,[20],301 (inactive)
same,log fold change Tl+ flux,[9],-0.0103 (inactive)
same,log fold change Tl+ flux,[10],0.0132 (inactive)
same,log fold change Tl+ flux,[11],-0.027 (inactive)
same,log fold change Tl+ flux,[12],0.00308 (inactive)
same,log fold change Tl+ flux,[13],-0.026 (inactive)
same,log fold change Tl+ flux,[14],0.00432 (inactive)
same,log fold change Tl+ flux,[15],-0.00973 (inactive)
same,log fold change Tl+ flux,[16],-0.0295 (inactive)
same,log fold change Tl+ flux,[17],-0.0439 (inactive)
same,log fold change Tl+ flux,[18],-0.0257 (inactive)
CC(=O)[C@@]1(O)CC[C@H]2[C@@H]3C[C@H](C)C4=CC(=O)CC[C@]4(C)[C@H]3CC[C@@]21C,parasite load remaining,[1],37.7% (inactive)
same,viability,[1],68%
same,fluorescence ratio,[2],0.96 (inactive)
same,inhibition,[3],-0.22% (inactive)
same,inhibition,[4],-0.39% (inactive)
same,fluorescence ratio,[5],0.95 (inactive)
same,z-score,[19],-0.215 (inactive)
same,mean signal,[20],243 (inactive)
same,log fold change Tl+ flux,[9],0.0243 (inactive)
same,log fold change Tl+ flux,[10],0.0476 (inactive)
same,log fold change Tl+ flux,[11],0.0349 (inactive)
same,log fold change Tl+ flux,[12],-0.018 (inactive)
same,log fold change Tl+ flux,[13],0.00484 (inactive)
same,log fold change Tl+ flux,[14],-0.0195 (inactive)
same,log fold change Tl+ flux,[15],0.0286 (inactive)
same,log fold change Tl+ flux,[16],-0.00744 (inactive)
same,log fold change Tl+ flux,[17],0.0101 (inactive)
same,log fold change Tl+ flux,[18],-0.0331 (inactive)
CN1CCN2c3ncccc3Cc3ccccc3[C@@H]2C1,parasite load remaining,[1],60.5% (inactive)
same,viability,[1],95.7%
same,fluorescence ratio,[2],1 (inactive)
same,inhibition,[3],-1.36% (inactive)
same,inhibition,[4],4.1% (inactive)
same,fluorescence ratio,[5],1.01 (inactive)
same,fold change,[6]; [21],1.01 (inactive)
same,fold change,[6]; [22],3.94
same,cell count,[6]; [23],10600
same,cell count,[6]; [24],10500
same,z-score,[8],0.765 (inactive)
same,log fold change Tl+ flux,[9],0.081 (inactive)
same,log fold change Tl+ flux,[10],0.0391 (inactive)
same,log fold change Tl+ flux,[11],0.0643 (inactive)
same,log fold change Tl+ flux,[12],0.0496 (inactive)
same,log fold change Tl+ flux,[13],-0.00307 (inactive)
same,log fold change Tl+ flux,[14],0.0138 (inactive)
same,log fold change Tl+ flux,[15],0.0202 (inactive)
same,log fold change Tl+ flux,[16],0.0645 (inactive)
same,log fold change Tl+ flux,[17],0.023 (inactive)
same,log fold change Tl+ flux,[18],-0.0289 (inactive)
COc1cc(/C=C/c2ccc(O)cc2)cc(OC)c1,parasite load remaining,[1],117% (inactive)
same,viability,[1],70.6%
same,fluorescence ratio,[2],0.96 (inactive)
same,inhibition,[3],5.94% (inactive)
same,inhibition,[4],9.14% (inactive)
same,fluorescence ratio,[5],0.99 (inactive)
same,z-score,[19],-1.34 (inactive)
same,mean signal,[20],227 (inactive)
same,log fold change Tl+ flux,[9],-1.03 (active)
same,log fold change Tl+ flux,[10],-0.986 (active)
same,log fold change Tl+ flux,[11],-1.01 (active)
same,log fold change Tl+ flux,[12],-0.813 (active)
same,log fold change Tl+ flux,[13],-0.744 (active)
same,log fold change Tl+ flux,[14],-0.927 (active)
same,log fold change Tl+ flux,[15],-0.11 (active)
same,log fold change Tl+ flux,[16],-0.000996 (inactive)
same,log fold change Tl+ flux,[17],0.05 (inactive)
same,log fold change Tl+ flux,[18],-0.108 (active)
O=C(O)Cc1ccc([N+](=O)[O-])cc1,fold change,[6]; [21],0.849 (inactive)
same,fold change,[6]; [22],0.69
same,cell count,[6]; [23],8560
same,cell count,[6]; [24],10100
same,z-score,[7]; [25],-0.276 (inactive)
same,z-score,[7]; [26],-0.17
same,z-score,[8],0.95 (inactive)
same,log fold change Tl+ flux,[9],-0.0269 (inactive)
same,log fold change Tl+ flux,[10],-0.0396 (inactive)
same,log fold change Tl+ flux,[11],-0.012 (inactive)
same,log fold change Tl+ flux,[12],-0.00207 (inactive)
same,log fold change Tl+ flux,[13],-0.0215 (inactive)
same,log fold change Tl+ flux,[14],-0.0145 (inactive)
same,log fold change Tl+ flux,[15],-0.00497 (inactive)
same,log fold change Tl+ flux,[16],0.00238 (inactive)
same,log fold change Tl+ flux,[17],-0.00439 (inactive)
same,log fold change Tl+ flux,[18],0.0202 (inactive)
CC1(C)C[C@@H]1C(=O)N/C(=C\CCCCSC[C@H](N)C(=O)O)C(=O)O,parasite load remaining,[1],86.6% (inactive)
same,viability,[1],71.9%
same,fluorescence ratio,[2],1.03 (inactive)
same,inhibition,[3],0.4% (inactive)
same,inhibition,[4],-0.1% (inactive)
same,fluorescence ratio,[5],1.01 (inactive)
same,z-score,[19],-0.458 (inactive)
same,mean signal,[20],226 (inactive)
same,log fold change Tl+ flux,[9],0.00013 (inactive)
same,log fold change Tl+ flux,[10],0.0415 (inactive)
same,log fold change Tl+ flux,[11],0.0097 (inactive)
same,log fold change Tl+ flux,[12],-0.0167 (inactive)
same,log fold change Tl+ flux,[13],-0.0144 (inactive)
same,log fold change Tl+ flux,[14],-0.0675 (inactive)
same,log fold change Tl+ flux,[15],0.00997 (inactive)
same,log fold change Tl+ flux,[16],0.0368 (inactive)
same,log fold change Tl+ flux,[17],0.0142 (inactive)
same,log fold change Tl+ flux,[18],0.00806 (inactive)
